Compound activity (PubChem)
AddAB inh: less growth of phage-infected E. coli with AddAB; E. coli expressing H. pylori AddAB, absorbance growth; inhibition, % at 11.9 µM; 0.29% of 330,000 active; in the data active means inhibition above about 12%;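 further: 0% = vehicle wells of infected cells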
E coli growth-1: counter-screen for AddAB inhibitors: E. coli growth inhibition; AID 449728; E. coli V3065 growth, OD600 absorbance, 18 h; 0.27% of 330,000 active; inhibition, % at 11.9 µM;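 active means inhibition above the campaign's mean inhibition across all tested compounds plus 3 SD, cut at about 9.9% in these data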;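 further: uninfected addAB+ strain grown without phage in ampicillin broth; 0% = DMSO wells and 100% = ciprofloxacin 0.95 µg/ml wells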
phage Ecoli inh: E. coli growth loss with phage present; inhibition, % at 11.9 µM; growth absorbance; 0.26% of 360,000 active; in the data active means inhibition above about 11%
Tat transport: blocks Tat-dependent protein export in E. coli. AID 488895. E. coli MC4100 TorA-mCherry Tat export, fluorescence. 0.036% of 340,000 active. inhibition, % at 10 µM;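 active means mean replicate inhibition at least 50% and at least half of replicates individually reaching 50%; inconclusive means only one of the two criteria met; inactive means neither criterion met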;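 further: exported cargo escapes ClpAP degradation while cytoplasmic cargo is degraded and loses fluorescence; 0% = median of neutral control wells and 100% = median of NaSCN control wells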
E coli growth-2: blocks Escherichia coli growth; OD600, 23 h; active compounds read low; OD600 absorbance (concentration not given with the values); 0.21% of 330,000 active;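 active means OD600 absorbance below the run mean of sample wells minus 3.6 SD, in any replicate, cut at about 0.56 in these data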
An asterisk follows results filed as active; ? = inconclusive; . = not tested or not shown. This is a sample that favours compounds with a hit; in the whole collection about 0.5% have one here.

SMILES	AddAB inh	E coli growth-1	phage Ecoli inh	Tat transport	E coli growth-2
Cc1cccc2cc(C=NNC(=O)CN3CCOCC3)c(Cl)nc12	.	.	.	.	0.75
CCCCCCCOC(=O)C[N+](C)(C)CCOC1CC2CCC1(C)C2(C)C (stereo not drawn)	.	.	5	22	0.32*
Cc1ccc(C(=O)NC(=S)NNC(=O)COc2ccc([N+](=O)[O-])cc2)cc1	1	-3	-5	-1	0.64
CCCCCC(=O)NNC(=S)NC(C)=O	-2	0	-8	-2	0.48*
CCOc1ccc(NS(=O)(=O)c2ccc(C(=O)NNC(=O)c3ccccc3O)cc2)cc1	6	0	4	-11	0.52*
Cc1c(Cl)cnn1CC(=O)NC1C(=O)N2C(C(=O)O)=C(CSc3nnnn3C)CSC12 (stereo not drawn)	-2	-2	8	0	0.074*
Cc1ccc(S(=O)(=O)Nc2nccs2)cc1[N+](=O)[O-]	3	1	3	-4	0.66
COc1ccc(F)cc1C1=CC(=O)CC(c2ccc3c(c2)OCO3)C1 (stereo not drawn)	.	.	.	.	0.7
CN(C)C1CCN(Cc2cc(COCc3ccccc3)c3cccnc3c2O)C1 (stereo not drawn)	8	10*	.	10	.
C=CCNC(=S)NN=C(C)c1ccccn1	.	.	.	.	0.53*
O=[N+]([O-])c1ccc(NN=Cc2ccccc2)cc1	.	.	.	.	0.67
O=C(CSc1ccc2nnc(-c3ccccn3)n2n1)Nc1ccc2c(c1)OCO2	97*	78*	1	-9	0.71
S=C1SCN(Cc2ccccn2)CN1Cc1ccco1	1	0	0	-6	0.52*
Cc1nnc(SCC2=C(C(=O)O)N3C(=O)C(NC(=O)Cn4ncc(Cl)c4C)C3SC2)s1 (stereo not drawn)	-1	1	4	7	0.44*
CCc1ccc(NC(=O)NNC(=O)c2cc3ccccc3cc2O)cc1	5	7	7	-16	0.7
Cc1ccc(NC(=S)NCc2cccnc2)cc1	4	4	5	-4	0.67
O=C(CNC(=S)N(CCCN1CCOCC1)Cc1cccs1)N1CCCC1	1	1	2	-4	0.54*
CCC(=O)N1CCN(c2ccc(Cl)cc2NC(=O)c2ccc([N+](=O)[O-])o2)CC1	3	3	2	1	0.72
CCCCCCCCCCn1c2c(c(=N)c3c1CCC3)CCC2	5	8	8	1	0.22*
CCOC(=O)C1C2COc3ccccc3C2N2C(=O)c3cc(F)c(F)cc3NC(=O)[C@@]12C (stereo partly drawn)	.	.	.	.	0.69
Cc1ccc(CCNC(=O)c2cc(S(=O)(=O)N3CCOCC3)cn2C)cc1	0	1	1	-6	0.71
COc1ccccc1OCC(=O)NN=CC=Cc1ccc([N+](=O)[O-])o1	.	.	.	.	0.36*
COc1ccc(C2C=CCN(S(=O)(=O)c3ccc(C)cc3)C(C)C(=O)N2Cc2ccc(F)cc2)cc1 (stereo not drawn)	.	.	.	.	0.73
O=C1CN(N=Cc2ccc([N+](=O)[O-])o2)C(=O)N1	.	.	.	.	0.46*
CCCCn1nnnc1SCC(=O)c1cc(Cl)ccc1OC	4	-3	0	10	0.71
SMILES	AddAB inh	E coli growth-1	phage Ecoli inh	Tat transport	E coli growth-2
CC(CCc1ccccc1)NC(=O)C(Cc1ccccc1)NC(N)=O (stereo not drawn)	2	1	4	-3	0.53*
Cc1cc(C(F)F)nn1CC(=O)NC1C(=O)N2C(C(=O)O)=C(CSc3nnnn3C)CSC12 (stereo not drawn)	5	4	3	-8	0.19*
O=C1CCC(c2ccc(-n3ccnc3)cc2)=NN1	0	1	6	24	0.48*
Oc1ccc(CN2CCc3ccccc3C2)c2cccnc12	5	5	8	4	0.47*
O=C(NNC(=O)C1CCN(S(=O)(=O)c2ccccc2)CC1)c1ccccc1O	4	3	6	-4	0.71
CCOc1c2ccc(C(=O)NC(C)C3CCCCC3)cc2nn1CC (stereo not drawn)	.	.	.	.	0.72
Cc1ccc(C(C)C)c(OCc2ccc(C(=O)NN=Cc3ccc(O)cc3O)cc2)c1	.	.	.	.	0.68
NS(=O)(=O)c1ccc(NNC(=O)c2ccccc2)cc1	1	1	2	-7	0.63
CC(CCN1C(Nc2ccccc2)=NCC1Cc1ccccc1)c1ccccc1 (stereo not drawn)	.	.	.	.	0.7
Cn1nnnc1SCC1=C(C(=O)O)N2C(=O)C(NC(=O)Cn3nc(C(F)F)cc3C3CC3)C2SC1 (stereo not drawn)	0	2	9	-2	0.49*
CC(C)(C)OC(=O)NC(C(=O)OC(C)(C)C)c1ccc2c(c1)OCO2 (stereo not drawn)	.	.	.	.	0.65
CCn1cc(C(=O)NCc2cccc(C(F)(F)F)c2)c(=O)c2ccc(C)nc21	3	1	-1	-10	0.46*
COc1ccc(/C=N\NC(=S)SCN2C(=O)C3CCC(C)(C2=O)C3(C)C)cc1 (stereo not drawn)	8	11*	4	-6	.
CC(C(=O)NC1C(=O)N2C(C(=O)O)=C(CSc3nnnn3C)CSC12)n1cc(Br)cn1 (stereo not drawn)	-2	-2	5	-11	0.51*
CC(C)C1COCCS(=O)(=O)N1Cc1cccc(Cl)c1 (stereo not drawn)	.	.	.	.	0.68
COc1cccc(/C=N/Nc2nccnc2Cl)c1O	.	.	1	2	.
O=C(Oc1c(CN2CCOCC2)cc(Cl)c2cccnc12)c1cccs1	-2	-8	-3	3	0.67
C=CCCC(Cc1ccc(F)cc1)C(=O)OCC(NC(=O)C(CC=C)CC(=O)NCCO)C(C)(C)C (stereo not drawn)	.	.	.	.	0.66
CN(C)c1ccc(/C=N\NC(=S)SCN2C(=O)C3CCC(C)(C2=O)C3(C)C)cc1 (stereo not drawn)	7	15*	4	1	.
COc1ccc(-n2c(Cc3cccn3C)nnc2SCC(=O)Nc2ccccc2)cc1	7	-2	2	1	0.77
CCCCCCCCCCCCCCCC[n+]1cccc(C(=O)N(CC)CC)c1	-16	-4	4	?	0.43*
CC(=NOC(=O)c1c(-c2ccccc2Cl)noc1C)c1nccs1	.	.	.	.	0.73
O=c1[nH]c(=O)n(C2CC(O)C(CO)O2)cc1F (stereo not drawn)	.	.	.	.	0.062*
COC(=O)c1ccc(C(NC(=O)OCc2ccccc2)C(F)=CC(C)C(=O)NCc2ccc(-c3ccccc3)cc2)cc1 (stereo not drawn)	.	.	.	.	0.72
Cc1nn(C(C)C(=O)NC2C(=O)N3C(C(=O)O)=C(CSc4nnnn4C)CSC23)cc1Cl (stereo not drawn)	-1	0	6	-16	0.43*
O=C1CSC(=S)N1/N=C/c1ccc2c(c1)OCCO2	5	9.9*	1	7	.
Cc1ccc2cc(C=NNC(=O)[C@H]3C[C@@H]3c3ccccc3)c(Cl)nc2c1	.	.	.	.	0.71
O=C(Nc1ccncc1)Nc1ccc(Cl)cc1	-1	1	7	9	0.52*
